Out of some 68,000 compounds screened, about 2,700 (4%) showed an effect of 50% or more. The full list was thinned out, with strong results kept by preference.

The test system of the test is Plasmodium berghei. Briefly: Screen against P. berghei liver stage (PbLuc), transformed with Luciferase, at 2uM. It counts as functional, HepG2. The settings on record: tested at 2 uM.
`c1cnc(N2CCN(CCn3ccnc3-c3ccncc3)CC2)nc1`: the INHIBITION is given as 36.79%.

Regarding `COCC(=O)NCc1cccc(Br)c1`, the INHIBITION is on record as 0.26%.

Turning to `O=C1NCCCC[C@@H]1Nc1ccc(-c2nc(C3CC3)no2)cn1`, the INHIBITION is on record as 8.75%.

In the case of `CC(=O)N(C)Cc1cccc(NC(=O)c2cnn(C)c2C)c1`, the INHIBITION was found to be -7.28%.

For the molecule `O=C(NCCCn1ccnn1)C1CCCN(C2CCCC2)C1` (stereo not given), the INHIBITION is listed as 27.11%.

Consider `COCCN1CCC2(CC1)CC(c1cccnc1)C(=O)N2C` (stereo not given), for which the INHIBITION is on record as 11.98%.

For the molecule `CCOC(C)C(=O)NS(=O)(=O)c1cccc2cc(C)cnc12` (stereo not given), the INHIBITION was 9.27%.

In the case of `O=C(Nc1cnn(CCN2CCOCC2)c1)c1ccccc1O`, the INHIBITION is -12.48%.

Turning to `CC(O)CNC(=O)CCc1nc2ncccc2[nH]1` (stereo not given), the INHIBITION was 17.33%.

On to `CC1CN(c2ncccc2C(=O)Nc2cccc3c2CCCC3)CCN1` (stereo not given), for which the INHIBITION was determined as 39.51%.

Take `Cc1ccc(S(=O)(=O)NCc2cccc(C(=O)N3CCCC3)c2)cc1F`: the INHIBITION was 47.84%.

Turning to `Cc1nc(CN2C[C@H]3C[C@H](C(=O)NCC4CC4)N(C)[C@H]3C2)cs1`, the INHIBITION is 55.66%.

Take `Cc1ccc(Oc2ncccc2C(=O)O)c(C)c1`: the INHIBITION was 50.61%.

As for `O=C(NCCc1cccs1)N1CCCC1CCCO` (stereo not given), the INHIBITION amounted to 8.03%.

On to `CC(=O)N1CCCN(C(=O)NCCNc2cnccn2)CC1`, for which the INHIBITION is listed as 64.71%.

Take `CCc1ccc(S(=O)(=O)N2Cc3c(CN(C)C)nn(C)c3C2)cc1`: the INHIBITION is listed as 48.09%.

Consider `CC1CCN(C(=O)CN2CC(c3nc(C4CC4)no3)C2)CC1`, for which the INHIBITION is reported as 12.57%.

Take `CC(C)=CCCC(C)CN1CCC(n2cc(C(=O)NCCO)nn2)CC1` (stereo not given): the INHIBITION is given as 48.93%.

For the molecule `CC(C)NC(=O)c1nnn(-c2ccc(F)cc2)c1C1CC1`, the INHIBITION was 3.89%.

Take `CC(C(=O)N1CCN(c2ccccc2)CC1)n1cc(Br)cn1` (stereo not given): the INHIBITION amounted to -34.08%.

As to `Cc1nn(C)c(C)c1Cc1nc(N(C)C)no1`, the INHIBITION is recorded as 20.71%.

Consider `COc1ccccc1CN1C[C@@H](F)[C@@H](OCc2nc3ccccc3[nH]2)C1`, for which the INHIBITION came out at -6.21%.

As to `Cc1ccc(-c2cc(C)nc(C3CCCN3S(C)(=O)=O)n2)cc1` (stereo not given), the INHIBITION was 16.87%.

For the molecule `CN(Cc1cnn(C)c1)C(=O)C1COc2ccccc2C1` (stereo not given), the INHIBITION turned out to be -11.77%.

`COc1ncccc1CNC(=O)c1c[nH]c(=O)c(Br)c1`: the INHIBITION was 37.18%.

In the case of `COc1cc(N2C[C@H]3CCC[C@@H](CN4CCOCC4)[C@H]3C2)ncn1`, the INHIBITION was 36.75%.

`Cc1cnc(C(=O)N2CCN3C[C@H](OCc4cccnc4)C[C@H]3C2)cn1`: the INHIBITION was found to be -35.38%.

As to `Cc1ccc(CN2CCc3nnc(CN4CCCC4=O)n3CC2)o1`, the INHIBITION is given as 47.97%.

For `CN(C)CCN1C[C@@H]2CN(S(=O)(=O)c3ccccc3)C[C@@H]2C1=O`, the INHIBITION was 19.16%.

As to `CCn1c(C)nnc1SCCNC(=O)c1cnc(N(C)C)nc1C`, the INHIBITION is on record as -41.73%.

For the molecule `Cc1cccnc1NC(=O)N(CCO)Cc1ccsc1`, the INHIBITION is recorded as 36.95%.

With `COC(=O)NCCC(=O)NC(C)Cc1ccccc1Br` (stereo not given), the INHIBITION is on record as 63.46%.

In the case of `CCOC(=O)c1cc2n(n1)CCCO2`, the INHIBITION was 4.95%.

For the molecule `CCCN1C[C@H](NC(=O)c2cccs2)[C@@H](c2ccc(OC)cc2)C1`, the INHIBITION is 53.65%.

As to `CN(Cc1ccsc1)C(=O)CN1CCOC(Cn2cccn2)C1` (stereo not given), the INHIBITION worked out at 62.46%.

Turning to `CCOCCN1CCCC1CS(N)(=O)=O` (stereo not given), the INHIBITION came out at -7.76%.

Take `CCNc1nc(C)c(C(=O)N2CCC(C(O)Cc3ccccc3)CC2)s1` (stereo not given): the INHIBITION worked out at 15.73%.

For `Cc1cnn(CCC(=O)N2CCCN(c3ncccc3C#N)CC2)c1`, the INHIBITION was -2.7%.

Regarding `COc1cc(CCC(=O)NC(C)(C)C)ccc1OCC(F)(F)F`, the INHIBITION was -1.02%.

`CCc1cc(CNC(=O)N2Cc3ccccc3N(C)CC2C)on1` (stereo not given): the INHIBITION was 61.01%.

With `O=C(NCc1ccccn1)NCC(c1ccco1)N1CCCC1` (stereo not given), the INHIBITION is recorded as 53.61%.

For the molecule `O=C(Nc1ccc(N2CCOCC2)nc1)N1CCc2sccc2C1`, the INHIBITION was determined as 57.59%.

As to `CC(C)[C@H]1CN(CCCO)C[C@@H]1NC(=O)CCS(C)(=O)=O`, the INHIBITION is 25.9%.

Regarding `CCc1nnc(CN2CCC(C3CCCCCN3C(C)=O)CC2)o1` (stereo not given), the INHIBITION was -5.58%.

Regarding `CC(C)CC(NC(=O)c1cccs1)c1nc2cccnc2n1C` (stereo not given), the INHIBITION is listed as -19.86%.

On to `Cc1ccc2c(C)c(C(=O)NCc3csc(N)n3)oc2c1`, for which the INHIBITION was determined as -27.36%.

On to `Cc1nc(CC(C)C)sc1C(=O)N1CCC1`, for which the INHIBITION was determined as 11.18%.

On to `CCn1ncc2c1CCCC2NCc1cc(C)ccc1OC` (stereo not given), for which the INHIBITION is given as -14.16%.

As for `COc1cccc2c1N(Cc1nc(C3CC3)no1)CCC2`, the INHIBITION is 64.22%.

Turning to `CCn1nnc2c1C(COCCN(C)C)CN(S(C)(=O)=O)C2` (stereo not given), the INHIBITION is recorded as 34.19%.

Regarding `N#CC1CCCN(c2ncnc3c2CCN(Cc2ccccc2)CC3)C1` (stereo not given), the INHIBITION is 51.9%.

With `Cc1ccc(OCCC(=O)N2CCC(c3nncn3C)CC2)c(C)c1`, the INHIBITION is given as 7.74%.

On to `COCCN(C)C[C@@H]1CN(C(=O)c2cccc(C(F)(F)F)c2)C[C@@H]1CO`, for which the INHIBITION came out at -20.58%.

`COCCCNC(=O)c1c(-n2cnnn2)sc2c1CCC2`: the INHIBITION is -0.44%.

`CN(C)C[C@@H]1C[C@@H]2CN(C(=O)Cc3cccs3)CC[C@@H]2N1C`: the INHIBITION was 54.01%.

As to `CCC(C)NC(=O)c1nnn(-c2cccc3c2CCN(C)C3)c1C` (stereo not given), the INHIBITION is given as -46.36%.

Consider `CCS(=O)(=O)c1ccccc1N1CCC(NC(=O)NC2CCCC2)CC1`, for which the INHIBITION is 64.71%.

With `CCn1cnnc1CNC(=O)N(C)Cc1ccc2c(c1)OCCO2`, the INHIBITION came out at -16.42%.

As to `Cc1nnc2n1CCN(C(=O)CN1C(=O)CSc3ccccc31)C2`, the INHIBITION was determined as -14.79%.

Take `Cc1noc(C)c1-c1ccc(C2CCCN2C(=O)c2ccncn2)nc1` (stereo not given): the INHIBITION stood at 5.15%.

Regarding `Cc1ccc(CNC(=O)Cn2nc(-c3ccc(F)cc3)oc2=O)cc1F`, the INHIBITION stood at 1.6%.

Turning to `COc1cnc(CSc2nnc(C)s2)cc1OCC(=O)NC1CCCC1`, the INHIBITION is given as -8.85%.

Consider `CCn1ncc2c1CCCC2NCc1ccc(OC)c(C)c1` (stereo not given), for which the INHIBITION came to 27.55%.

Regarding `NC(=O)CN1C(=O)CO[C@H]2CN(Cc3ccc(F)c(F)c3)C[C@H]21`, the INHIBITION was found to be 27.65%.

Regarding `Cc1nn2cc(CCNC(=O)c3cc(C(C)C)no3)nc2s1`, the INHIBITION is given as 11.9%.

Consider `O=C(c1cnc(-c2ncccn2)s1)N1CCCC(n2cccn2)C1` (stereo not given), for which the INHIBITION is 5.09%.

As to `CN(CC(=O)Nc1ccc(Br)cn1)C(=O)C(C)(C)C`, the INHIBITION is listed as 8.42%.

Regarding `COc1ccc(C[C@H]2CN(Cc3ccoc3)CC[C@@H]2OC)cc1`, the INHIBITION is 17.47%.

Regarding `COCCn1cc2c(n1)C(CNCc1ccsc1)OCC2` (stereo not given), the INHIBITION came out at 30.19%.

Regarding `Cc1cccc(CN2CCC3(CCN(c4ccccn4)C3)C2=O)c1` (stereo not given), the INHIBITION is 17.39%.
